cytoskel mod: cytoskeleton assembly modification. HUVEC TNFa F-actin phalloidin imaging, high content. inhibition, % at 2 µM. hit rate 0.18% among 91,000. AID 836;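 active = inhibition above the batch mean plus 3 SD and confirmed as a hit by visual image inspection, cut at about 30% in these data, passing the limit was not always enough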
S1P2 ag: activates the human S1P2 receptor; O95136; S1P2-expressing cell line, agonist reporter read-out; activation, % at 4.5 µM; hit rate 0.46% among 97,000; in the data active = activation above about 16%;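 also: 0% = vehicle low control and 100% = maximal reference agonist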
Target sequence (O95136 whole entry, looked up): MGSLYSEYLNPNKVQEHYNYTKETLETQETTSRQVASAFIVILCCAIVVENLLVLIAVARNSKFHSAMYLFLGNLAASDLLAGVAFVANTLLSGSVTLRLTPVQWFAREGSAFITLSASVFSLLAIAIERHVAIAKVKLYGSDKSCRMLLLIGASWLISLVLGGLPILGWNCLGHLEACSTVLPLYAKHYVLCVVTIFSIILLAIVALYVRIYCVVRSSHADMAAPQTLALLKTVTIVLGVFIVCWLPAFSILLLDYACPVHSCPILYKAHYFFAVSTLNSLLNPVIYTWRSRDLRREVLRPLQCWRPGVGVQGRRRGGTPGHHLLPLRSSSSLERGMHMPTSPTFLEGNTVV
E-sel TNF inh: blocks E-selectin expression induced by TNF alpha; HUVEC TNFa-induced E-selectin immunofluorescence, high content; inhibition, % at 2 µM; hit rate 0.71% among 120,000;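 active = inhibition above the batch mean plus 3 SD, and confirmed as a hit on visual image review, cut at about 43% in these data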;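 also: 0% = TNF-stimulated DMSO wells and 100% = unstimulated control wells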
TNFa cytotox: toxic to HUVEC cells under TNF alpha stimulation. HUVEC TNFalpha-stimulated, Hoechst cell count, imaging. hit rate 0.17% among 93,000. AID 848. cell count reduction, % at 2 µM;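 active = cell count reduction exceeding the screen mean by over 5 SD, scaled to untreated wells per plate, cut at about 78% in these data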;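 also: cells counted after 24 h of TNF alpha exposure following the 1 h pretreatment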
VCAM1 TNFa inh: reduces TNF alpha induced VCAM1 expression in HUVEC; HUVEC TNFa-induced VCAM-1 immunofluorescence, high-content imaging; inhibition, % at 2 µM; hit rate 0.48% among 95,000; AID 802;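 active = inhibition above the batch mean plus 3 SD, with images confirmed as a hit by eye, cut at about 37% in these data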;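 also: 0% = TNF-stimulated DMSO wells and 100% = unstimulated control wells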
S1P2 blocker: blocks the human S1P2 receptor | cell-based S1P2 antagonist assay, inhibition at 5 uM | inhibition, % at 5 µM | hit rate 0.21% among 97,000 | AID 736; in the data active = inhibition above about 45%;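 also: CRE beta-lactamase reporter cells expressing human S1P2 stimulated with S1P; 0% = agonist at EC80 alone and 100% = agonist plus reference antagonist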
An asterisk follows results filed as active; x = no result shown. Compounds with a hit are over-represented: about 1.6% of the library has one in this group of screens.

SMILES	cytoskel mod	S1P2 ag	E-sel TNF inh	TNFa cytotox	VCAM1 TNFa inh	S1P2 blocker
CC(C)NC(=O)c1cccc(Br)c1	-4	-5	2	12	-2	-21
CC(=O)c1cccc(NS(=O)(=O)c2c(C)noc2C)c1	60*	-3	x	-45	15	-3
Cc1ccc(/C([O-])=C(/C(=S)NCc2ccccc2)[n+]2cccc(CO)c2)cc1[N+](=O)[O-]	x	x	73*	x	x	x
O=C(O)COc1ccc(/C=N/n2cnc3scc(-c4cccs4)c3c2=O)cc1	x	x	93*	x	x	x
CNC(=S)N(Cc1ccc(OC)cc1)Cc1cc2cccc(C)c2[nH]c1=O	x	x	3	x	x	x
O=c1c2c(-c3ccco3)csc2nc(SCc2cn3cccnc3n2)n1-c1ccccc1	-24	20*	x	-30	-20	-40
COc1ccc(S(=O)(=O)N(CC(N)=O)C2CCCCC2)cc1Cl	5	-12	45*	-13	-3	-7
C/C(=N\NC(=O)CC(C)C)c1ccc(N2CCCCC2)cc1	x	x	5	x	x	x
COc1ccc(S(=O)(=O)N(C)CC(=O)NC2CCCCC2)cc1Cl	7	-7	-4	-4	-11	7
COc1cc(-c2nnc(SCC3(c4ccc(Br)cc4)OCCO3)o2)cc(OC)c1OC	-14	-9	-20	-10	7	-27
CN(C(=O)CSc1nc2cc(C(=O)O)ccc2c(=O)n1Cc1ccccc1)C1CCS(=O)(=O)C1 (stereo unspecified)	x	x	-1	x	x	x
CCCOc1ccc([N+](=O)[O-])cc1C1NC(=S)NC(c2ccccc2)=C1C(=O)OCC (stereo unspecified)	-17	0	70*	26	25	-20
O=C(CN(C(=O)CCC(=O)Nc1ccccn1)c1ccc2c(c1)OCO2)NCc1ccco1	25	-5	70*	-47	6	5
COCCN1C(=O)N(c2cccc(C)c2)C(=O)C1CC(=O)Nc1ccc(F)cc1 (stereo unspecified)	-12	-5	80*	-7	8	-4
COc1ccc(OC)c(C(=O)CSc2nc3cccnc3n2C)c1	-17	32*	-55	11	5	-15
C=CCn1c(SCC(=O)Nc2ccc(C(=O)OCC)cc2)nnc1-c1sc(N)nc1C	-8	-6	-17	-8	92*	-2
O=S(=O)(NCCOCC(F)(F)C(F)F)c1ccc2oc3ccccc3c2c1	-37	-7	x	-19	-15	-7
CN(C)S(=O)(=O)c1cc(NC(=O)CSc2nn(-c3ccc(Cl)cc3)c(=S)s2)ccc1Cl	x	x	72*	x	x	x
CCCC(CCC)C(=O)NNc1cc(=O)c2c(=O)n(C)c(=O)n(C)c2[nH]1	-14	-6	100*	6	11	11
CN(C)c1cccc(C(=O)Nc2ccc(N3CCOCC3)cc2)c1	32*	-2	6	-46	1	-3
CCOC(=O)C1C(=O)N(O)CC1c1cccc(Oc2ccccc2)c1 (stereo unspecified)	x	x	1	x	x	x
O=C(c1cnsn1)N1CCN(c2ccccc2)CC1	20	-2	-8	-5	-28	-5
COc1cc(S(=O)(=O)N2CCCCC2)ccc1NC(=O)c1ccc(F)cc1	-7	-5	-9	-1	11	19
O=C(c1ccco1)N(Cc1ccc([N+](=O)[O-])cc1)c1ccc(Br)cc1	7	-1	-22	8	-28	0
Cc1cc(C)c(S(=O)(=O)Nc2ccc3c4c(cccc24)CC3)c(C)c1	-24	-1	15	57	89*	14
SMILES	cytoskel mod	S1P2 ag	E-sel TNF inh	TNFa cytotox	VCAM1 TNFa inh	S1P2 blocker
CN1CCN(C(=O)c2ccc(Oc3ccc([N+](=O)[O-])cc3)cc2)CC1	x	x	31	x	x	x
N#CNC(=Nc1cccc(F)c1)SCc1ccccc1	x	x	15	x	x	x
CCC(C)NC(=O)c1ccccc1NC(=O)/C(=C/c1ccc(OC)cc1)c1ccccc1 (stereo unspecified)	x	x	4	x	x	x
C/C(=N\NC(=O)CN1CCN(Cc2ccc(C)cc2)CC1)c1ccncc1	x	x	8	x	x	x
Nc1c(C(=O)NCCN2CCOCC2)c2nc3ccccc3nc2n1-c1ccccc1	-14	0	-22	14	13	-4
Cc1ccc(S(=O)(=O)Nc2cc(C(=O)NCCN3CCCC3)ccc2N2CCCCC2)cc1	-20	-3	x	88*	74*	7
CCOc1ccccc1OCC(=O)NN1Cc2ccccc2C1=N	-12	0	x	-19	-3	-30
C=CCNc1oc(Cc2cccc3ccccc23)nc1C#N	9	-5	11	-40	14	-20
CC(=O)NS(=O)(=O)c1ccc(N2C(=O)c3ccccc3C2=O)cc1	x	x	35	x	x	x
C=C(C)c1cccc(C(C)(C)NC(=O)N2CCCCC2CC)c1 (stereo unspecified)	2	-7	57*	2	-28	-23

High-throughput results as filed in PubChem.
